Results filed as inconclusive are left out. Calls of active or inactive are those of the source. How the source made its calls, unless noted: active means hit-call score of the fitted dose curve at least 0.9, where 1 is the maximum; inconclusive means response in the unintended direction; inactive means score below 0.9.
Assays:
[1] = TOX21_p53_BLA_p2_viability: Viability Assessment in the Tox21 HCT-116 p53 Agonism Beta-lactamase Assay, Phase 2 (AID 2283591);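 further: compound exposure lasted 16 h at 37 °C; actives lower the ATP signal meaning cytotoxicity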
Outline: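 HCT116 p53-bla cells, 4000/well, dosed after 5 h plating (217-fold dilution of DMSO stocks) and incubated 16 h at 37C. Viability taken as cellular ATP by CellTiter-Glo luminescence after 30 min RT; signal loss marks cytotoxicity.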

[2] = target: Cellular tumor antigen p53 (Homo sapiens) (UniProt P04637); test: TOX21_p53_BLA_p2_ratio: Tox21 HCT-116 p53 Agonism Beta-lactamase Assay, Ratio, Phase 2 (AID 2283592)
Cellular tumor antigen p53 (Homo sapiens), sequence (P04637 whole entry, looked up): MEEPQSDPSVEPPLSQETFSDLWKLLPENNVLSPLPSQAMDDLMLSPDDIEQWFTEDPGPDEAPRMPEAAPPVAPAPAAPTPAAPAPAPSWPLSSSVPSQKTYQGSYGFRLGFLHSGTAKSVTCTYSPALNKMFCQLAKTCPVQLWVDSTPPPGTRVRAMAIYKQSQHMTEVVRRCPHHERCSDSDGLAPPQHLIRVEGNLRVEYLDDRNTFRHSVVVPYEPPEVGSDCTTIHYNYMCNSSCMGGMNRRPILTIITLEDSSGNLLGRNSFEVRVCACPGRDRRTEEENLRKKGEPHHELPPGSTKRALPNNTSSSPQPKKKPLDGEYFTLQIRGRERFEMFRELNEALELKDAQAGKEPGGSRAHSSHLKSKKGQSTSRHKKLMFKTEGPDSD
Outline: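 Read-out is the blue/green (460/530 nm, 405 nm excitation) ratio after 2 h CCF4-AM loading, fitted as gain versus DMSO. Compounds, pinned at 217-fold dilution from DMSO stocks, stayed 16 h on HCT-116 beta-lactamase reporter cells seeded 5 h earlier.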

[3] = target: Cellular tumor antigen p53 (Homo sapiens) (UniProt P04637); test: TOX21_p53_BLA_p3_ratio: Tox21 HCT-116 p53 Agonism Beta-lactamase Assay, Ratio, Phase 3 (AID 2283596)
Outline: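 Cells were seeded at 4000/well, rested 5 h at 37C, then dosed with DMSO compound solutions (217-fold dilution) for 16 h. CCF4-AM substrate was loaded for 2 h at room temperature, and the 460/530 nm emission ratio was fitted for gain of signal versus DMSO.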

[4] = TOX21_p53_BLA_p5_viability: Viability Assessment in the Tox21 HCT-116 p53 Agonism Beta-lactamase Assay, Phase 5 (AID 2283600)
Outline: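 Viability came from CellTiter-Glo ATP luminescence, read after 30 min at room temperature. Before this, HCT-116 p53-bla cells (4000/well) had 16 hours of compound exposure at 37C, with DMSO stocks diluted 217-fold on transfer.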

[5] = target: Cellular tumor antigen p53 (Homo sapiens) (UniProt P04637); test: TOX21_p53_BLA_p4_ratio: Tox21 HCT-116 p53 Agonism Beta-lactamase Assay, Ratio, Phase 4 (AID 2283601)
Outline: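 HCT-116 p53 beta-lactamase reporter cells (4000/well) preincubated 5 h, then compound (217-fold dilution of DMSO stock) for 16 h at 37C. CCF4-AM substrate added 2 h at room temperature; 460/530 nm emission ratio fitted upward versus DMSO.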

[6] = TOX21_p53_BLA_p4_viability: Viability Assessment in the Tox21 HCT-116 p53 Agonism Beta-lactamase Assay, Phase 4 (AID 2283597);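 further: hits lower the luminescence signal meaning cytotoxicity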
Outline: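 Cytotoxicity as reduced cellular ATP (CellTiter-Glo luminescence, 30 min room temperature), measured in the same wells following the CCF4 FRET p53 reading. Human HCT-116 cells received compounds in DMSO (217-fold dilution) for 16 h.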

THRB (gene 7068) [7] = target: THRB (gene 7068) (UniProt P10828); test: TOX21_TRB_BLA_Antagonist_Followup_ratio: Tox21 Thyroid Hormone Receptor beta Antagonism Beta-lactamase (BLA) Follow-Up Assay, Ratio (AID 2283958)
THRB (gene 7068), sequence (P10828 whole entry, looked up, the tested form may be a part): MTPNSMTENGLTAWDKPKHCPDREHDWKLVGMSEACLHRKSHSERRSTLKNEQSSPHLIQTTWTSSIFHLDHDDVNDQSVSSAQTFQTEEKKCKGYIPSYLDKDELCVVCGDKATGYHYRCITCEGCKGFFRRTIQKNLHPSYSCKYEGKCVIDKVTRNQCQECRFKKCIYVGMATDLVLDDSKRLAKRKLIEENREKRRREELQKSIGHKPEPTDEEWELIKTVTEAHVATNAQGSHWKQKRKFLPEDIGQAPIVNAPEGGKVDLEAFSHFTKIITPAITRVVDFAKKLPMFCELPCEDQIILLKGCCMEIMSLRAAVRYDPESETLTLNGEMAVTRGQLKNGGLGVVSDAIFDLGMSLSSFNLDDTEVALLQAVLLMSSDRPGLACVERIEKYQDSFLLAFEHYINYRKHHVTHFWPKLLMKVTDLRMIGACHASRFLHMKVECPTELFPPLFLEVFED
Outline: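 Beta-lactamase reporter ratio (460/530 nm, CCF4-AM substrate, 2 h room temperature) was read in TRb-bla HEK293T cells after 18 h compound treatment (11 concentrations, triplicate) at 37C in 2% charcoal-stripped FBS medium. Loss of signal fitted against DMSO.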

[8] = TOX21_TRB_BLA_Antagonist_Followup_viability: Viability Assessment in the Tox21 Thyroid Hormone Receptor beta Antagonism Beta-lactamase (BLA) Follow-Up Assay (AID 2283961)
Outline: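 ATP-based CellTiter-Glo luminescence (30 min, room temperature) run in the same wells as the TRβ-bla readout. Cells: GeneBLAzer HEK293T expressing GAL4-TRβ LBD, exposed 18 h at 37C to compounds at 11 concentrations in triplicate, stripped-serum medium.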

THRB (gene 7068) [9] = target: THRB (gene 7068) (UniProt P10828); test: TOX21_TRB_COA_Antagonist_Followup_ratio: Tox21 Thyroid Hormone Receptor beta Antagonism through Coactivator Recruitment Follow-Up Assay, Ratio (AID 2283967)
Outline: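 GST-TRb LBD 5.0 nM + 0.10% BSA, compound added; fluorescein-SRC-2 peptide 200 nM, Tb-anti-GST Ab 2 nM. TR-FRET, ex 340 / em 520:495 ratio. Norm: DMSO 0%, T3 100%.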

[10] = CCTE_Harrill_HTTr_Viability_MCF7: CCTE's 6-hour Cell Viability Assessment for the High-Throughput Transcriptomics (HTTr) Platform, in MCF-7 cells cultured in DMEM + 10% fetal bovine serum, Harrill Lab (AID 2284010; active means hit-call score of the fitted dose curve at least 0.9, where 1 is the maximum; inactive means score below 0.9)
Outline: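 Propidium iodide exclusion, imaged by high-content analysis, gauged viability after a six-hour exposure across eight concentrations. Cells were MCF-7 grown in DMEM with 10% fetal bovine serum; fits run in both directions against DMSO.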

[11] = CCTE_Harrill_HTTr_Apoptosis_MCF7: CCTE's 6-hour Apoptosis Assessment for the High-Throughput Transcriptomics (HTTr) Platform, in MCF-7 cells cultured in DMEM + 10% fetal bovine serum, Harrill Lab (AID 2284011; active means hit-call score of the fitted dose curve at least 0.9, where 1 is the maximum; inactive means score below 0.9)
Outline: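 High-content imaging of CellEvent Caspase 3/7 Green signal follows a six-hour exposure, with eight concentrations per chemical. MCF-7 cells grown in DMEM plus 10% fetal bovine serum; activity fitted in both directions against DMSO.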

[12] = CCTE_Harrill_HTTr_CellCount_MCF7: CCTE's Cell Proliferation Assessment for the High-Throughput Transcriptomics (HTTr) Platform, Harrill Lab (AID 2284012);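 further: cells exposed to compound for six hours; intended direction is loss of nuclei count meaning fewer cells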
Outline: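 Cell count from high-content imaging of Hoechst-labeled nuclei serves as viability/growth readout. Chemicals were applied to MCF-7 cells in eight concentrations for six hours, with fitting in both directions relative to DMSO.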

[13] = target: Cellular tumor antigen p53 (Homo sapiens) (UniProt P04637); test: TOX21_p53_BLA_p5_ratio: Tox21 HCT-116 p53 Agonism Beta-lactamase Assay, Ratio, Phase 5 (AID 2283599)
Outline: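 HCT-116 p53-bla cells (4000/well) plated 5 h, dosed with compound (217-fold DMSO dilution) for 16 h at 37 C; CCF4-AM substrate 2 h at room temperature. Activity is the 460/530 nm emission ratio (405 nm excitation), fitted in gain-of-signal direction versus DMSO.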

Measured: outcome

Cc1cc2c(OCC(CNC(C)(C)C)OC(=O)c3ccccc3)cccc2[nH]1 (centres undefined)
inactive: [1] | [2] | [3] | [4]

CCC(C)O (centres undefined)
inactive: [1] | [2] | [3] | [4]

NS(=O)(=O)c1ccccc1OC(F)(F)F
inactive: [1] | [2] | [3] | [4] | [5]

CC(C)NC[C@@H](O)COc1ccc(CC(N)=O)cc1
inactive: [1] | [2] | [3] | [5]

CO[C@H]1O[C@H](CO)[C@@H](O)[C@H](O)[C@H]1O
inactive: [1] | [2] | [6]

Cc1nc(-c2ccc(OCC(C)C)c(C#N)c2)sc1C(=O)O
inactive: [1] | [2] | [3] | THRB (gene 7068) [7] | [8] | THRB (gene 7068) [9] | [10] | [11] | [12]

O=C(NCC(O)CO)c1c(I)c(C(=O)NCC(O)CO)c(I)c(N(CCO)C(=O)CO)c1I (centres undefined)
inactive: [1] | [2] | [3] | [4] | [5]

CC(=C(CCOP(=O)(O)O)SC(=O)c1ccccc1)N(C=O)Cc1cnc(C)nc1N
inactive: [1] | [2] | [3] | [13] | [5]
